Screening data from PubChem.
LASV entry inh – Lassa virus entry inhibition; Potency, µM (titrated, usually from 37.9 µM), for inactives: top-dose activity change, negative = inhibition, most hits filed as inhibitors; AID 540256; 300,000 compounds, 1.2% hits; Lassa virus pseudotype entry inhibition, cell reporter; calls by dose curve; tested in HEK293 cells; note: potency is the fitted concentration of half-maximal effect; nearly all actives have a fitted effect of over 50% in size
FMDV inh – foot and mouth disease virus antiviral activity | AID 1159524 | FMDV antiviral cell-based qHTS | 410,000 compounds, 1.2% hits | Potency, µM (series often up to 57.9 µM), inactives show at the top dose activity change, negative = inhibition, hits mostly inhibitors; calls by dose curve; tested in HEK293T cells; note: read-out not given here; potency is the fitted concentration of half-maximal effect; nearly all actives have a fitted effect of over 45% in size
Marburg entry inh – blocks Marburg virus binding to or entry into cells; 300,000 compounds, 1.8% hits; AID 540276; Marburg virus pseudotyped entry inhibition, cell reporter; Potency, µM (titrated, usually from 37.8 µM), without a hit: at the top dose activity change, negative = inhibition, actives largely listed as inhibitors; calls by dose curve; tested in HEK293 cells; note: potency is the fitted concentration of half-maximal effect
HCV inh – HCV inhibition | 340,000 compounds, 3.4% hits | Potency, µM (doses to about 41.8 µM), without a hit: at the highest dose activity change, negative = inhibition, hits mostly inhibitors | Huh7.5.1 HCVcc-Cre infection, luciferase reporter, 44 h; active = well fitted inhibition curve with a large enough effect; inconclusive = small, poorly fitted or top-dose-only effect, or another doubt; inactive = no such curve, though single readings can be large or run the other way; note: potency is the fitted concentration of half-maximal effect
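Seed cells (1,000/well) for 4 h; treat with compound and infect with HCVcc-Cre, moi about 0.5. Incubate 44 h, then detect luciferase activity.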
HCMV inh – blocks human cytomegalovirus replication; HFF cells, HCMV-luciferase reporter, 72 h; hits give low values; activity change, negative = inhibition, % at 57.5 µM; 410,000 compounds, 4.5% hits; in the data active = activity change below about -60%; inconclusive = no clear call, values can overlap the other calls; inactive = above about -39%
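Cell-based, HFFs, 1000 cells/well, 16 h 37C; cpds in DMSO + HCMV-luc, MOI 1 PFU/cell; 72 h 37C; OneGlo luminescence after 5 min RT; norm. to buffer vs Salinomycin 10uM.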
The depositor's hits bear a star; ? = inconclusive; / = no result shown; [ ] = remark or other dose. This is a sample that favours compounds with a hit; in the whole collection about 7.9% have one here. % is set by controls: 0 for no effect and ±100 for the full control effect.

SMILES | LASV entry inh | FMDV inh | Marburg entry inh | HCV inh | HCMV inh
C[C@]12CCC(=O)C[C@@H]1CC[C@@H]1[C@@H]2CC[C@]2(C)[C@@H](O)CC[C@@H]12 | / | ? | / | -10% | -61*
CC(C)CN(C(=O)CN1CCCCCC1)c1c(N)n(CC(C)C)c(=O)[nH]c1=O | ? | 15% | 5%[46.1 µM] | 11% | 52
Cc1ccccc1NC(=O)c1ccc(-c2ccc(Cl)cc2Cl)o1 | 8% | 6% | -10%[46.1 µM] | 13µM* | -11
CCc1cccc(N2C(=O)N(Cc3c(F)cccc3Cl)c3ccccc3S2(=O)=O)c1 | -13%[46.1 µM] | -19% | / | / | 7
CCc1cccc(C)c1NC(=O)Cn1c(=O)n(-c2ccc(C)cc2)c(=O)c2c1cnn2C | ? | -20% | 26%[46.1 µM] | / | 14
CC[N+](CC)(CCCCS(=O)(=O)[O-])CCNP1(=O)C=C(c2ccccc2)OC(c2ccccc2)=C1 | / | 3% | / | 7% | -70*
COc1ccc(C)cc1NC(=O)C(Sc1nnc(Nc2cc(C)ccc2OC)s1)c1ccccc1 (stereo not given) | -1% | 6% | ? | 10µM* | ?
COc1cccc(-n2c(-c3ccco3)nc3c(cnn3-c3ccc(C)cc3)c2=O)c1 | ? | ? | -24%[46.1 µM] | / | -76*
Cc1ccc(Nc2nnc(-c3ccc(C)c(S(=O)(=O)N4CCN(C)CC4)c3)c3ccccc23)c(C)c1 | -2%[46.1 µM] | -27% | 12%[46.1 µM] | / | 4
CCOC(=O)CSc1nc2ccc(N3CCOCC3)cc2c(=O)n1Cc1ccccc1 | ? | 22% | 3% | 2.8µM* | -6
CCOCCCNC(=O)c1ccc2c(c1)ncn2-c1ccc(CC)cc1 | / | 10% | / | -11% | -64*
O=c1[nH]c(=S)[nH]c(O)c1/C=C1/C=c2ccccc2=N1 | ? | 25µM* | ? | ? | 72
NC(=O)N/N=C/c1ccc(-c2ccc([N+](=O)[O-])cc2)o1 | / | 38% | 0% | 10% | 3
Cc1cccc(-n2ncc3c(NCc4cccnc4)ncnc32)c1 | / | 21% | / | -29% | 132
O=c1[nH]c2ccccc2n1C1CCN(C(CCc2ccccc2)c2nnnn2-c2ccc3c(c2)OCCO3)CC1 (stereo not given) | / | 25µM* | / | / | -104*
O=C(Cc1ccccc1)N/N=C/c1ccc(-c2ccc([N+](=O)[O-])cc2)o1 | -24% | -1% | 5% | -4% | -61*
OCC1CCCN(c2nc3cc4c(cc3cc2CNCc2cccc(C(F)(F)F)c2)OCO4)C1 (stereo not given) | / | 0% | / | / | /
COc1ccc(Cl)cc1NC(=O)C(=O)NCc1ccc(Cl)cc1 | 8%[46.1 µM] | ? | / | / | -9
CCOc1ccccc1CNC(=O)C1CCN(c2nc3ccccc3nc2C(F)(F)F)CC1 | 11%[46.1 µM] | 0% | / | / | 4
O=C(Nc1ccc([N+](=O)[O-])cn1)c1cc(-c2cccc(Cl)c2)nc2ccccc12 | 12% | -22% | -9% | 2% | 18
COc1cc(N2Cc3ccccc3C2)ccc1C=O | ? | ? | 7.9µM* | -3% | 69
CCN(C(=O)CN1CC=C(c2ccccc2)CC1)c1c(N)n(Cc2ccccc2)c(=O)[nH]c1=O | ? | -6% | ? | -8% | -62*
O=C1CSc2ccc(S(=O)(=O)NCc3ccc(Cl)cc3)cc2N1 | / | 35% | / | 5% | 38
COc1ccc(NC(=O)CCNS(=O)(=O)c2cccc3nsnc23)cc1Cl | 24%[46.1 µM] | 14% | 6%[46.1 µM] | / | 6
COc1ccc(OC)c(NC(=O)c2cc(-c3c(C)cc(C)cc3O)n[nH]2)c1 | / | -24% | / | 10µM* | 9
SMILES | LASV entry inh | FMDV inh | Marburg entry inh | HCV inh | HCMV inh
Cc1c(NC(=O)Nc2cccs2)cccc1[N+](=O)[O-] | / | 15% | / | ? | -72*
Cc1ccc(N(CN2C(=O)[C@H]3CC=CC[C@@H]3C2=O)C(=O)c2ccco2)cc1Cl | / | / | -20% | / | /
COc1ccccc1NC(=S)N(Cc1ccco1)Cc1cc2cc(C)c(C)cc2[nH]c1=O | ? | -16% | ? | ? | -62*
O=C(c1ccc(N2CCC(NCCCn3ncc4ccccc43)CC2)cc1)N1CCOCC1 | / | -15% | / | / | /
COc1cccc(C(=O)NC2CCN(C(=O)N3c4ccccc4Sc4ccccc43)CC2)c1 | ? | / | 10µM* | ? | ?
COc1ccc(CC(N)c2csc(NC(=O)c3ccccc3)n2)cc1 (stereo not given) | / | -17% | / | / | 60
CCn1cc(C(=O)N(C)Cc2ccccc2)c(=O)c2cc(S(=O)(=O)N3CCc4ccccc4C3)ccc21 | 4%[46.1 µM] | 26% | 8%[46.1 µM] | / | -7
CC(=O)N1CCc2cc(NC(=O)C3(C)CCN3Cc3ccccc3OC(F)F)ccc21 (stereo not given) | / | ? | / | / | -61*
COc1ccc(NC(=O)c2c(NCc3ccc(C)o3)sc3c2CCC(C)C3)cc1 (stereo not given) | 2%[46.1 µM] | 38% | / | / | -9
O=C(Cc1ccc2c(c1)OCO2)NN=Cc1ccc([N+](=O)[O-])o1 | ? | -19% | 10µM* | 10µM* | -39
O=C(Nc1ccccn1)c1cc(-c2cccc(Cl)c2)nc2ccccc12 | ? | -18% | ? | 16µM* | -71*
O=C([O-])c1ccc(-[n+]2c(-c3ccccc3)cc(-c3ccccc3)cc2-c2ccccc2)cc1 | / | -23% | / | -1% | 18
N#Cc1ccccc1OCC(=O)Nc1cccc(S(=O)(=O)N2CCCC2)c1 | / | -8% | / | ? | -4
CC(=O)Nc1ccc2nc(SCCOc3ccc(C)cc3)sc2c1 | -1%[46.1 µM] | -13% | ? | / | ?
O=C1CSc2ccc(S(=O)(=O)N3CCN(c4ccccc4)CC3)cc2N1 | / | -23% | / | 0% | -22
Cc1ccc(C)c(NC(=O)NCc2ccc3c(c2)CCN3C(=O)c2ccccc2)c1 | 13%[46.1 µM] | ? | / | / | 11
CC(=O)OCCN(CCCn1c(-c2ccncc2)nc2ccccc21)c1nc(CN2CCCCC2)cs1 | / | -10% | / | 2.5µM* | 28
O=C(NC(=S)Nc1ccc(CN2CCOCC2)cc1)c1ccc(-c2cccc(Cl)c2)o1 | / | 35µM* | / | 14µM* | ?
Cc1ccc(C)c(OCC(=O)Nc2nc3ccc([N+](=O)[O-])cc3s2)c1C | -1% | 0% | 0% | 11µM* | -65*
Cc1ccc(OCC(=O)Nc2nonc2-c2ccc(Br)cc2)cc1C | 1%[46.1 µM] | -16% | 10%[46.1 µM] | / | -14
COc1ccc(NS(=O)(=O)c2cccc(C(=O)NCC3(N4CCOCC4)CCCCC3)c2)cc1 | ? | 24% | ? | 1% | -67*
